# Compound activity: PubChem, National Center for Advancing Translational Sciences (NCATS)
# POLI inh – qHTS for Inhibitors of Polymerase Iota; DNA polymerase iota (Homo sapiens), Q9UNA4; Pol iota fluorescent replication assay, 10 min; Potency, µM (doses to about 115 µM), for the others: at the top dose activity, negative = inhibition, actives largely listed as inhibitors; 1% of 390,000 active
#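 Pol iota at 10 nM preincubated 15 min with compounds at room temperature; reaction started with fluorescent substrate, 50 nM final. Fluorescence read kinetically at 0 and 10 min; buffer-only wells as negative control.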
# FEN1 inh-1 – qHTS Assay for the Inhibitors of Human Flap endonuclease 1 (FEN1). P39748. Recombinant FEN1 flap cleavage, fluorescence, 15 min. Potency, µM (highest dose often 114 µM), for inactives: top-dose activity change, negative = inhibition, hits mostly inhibitors. 0.35% of 390,000 active; further: on the % scale 0 is the no-effect control and ±100 the full control effect; nearly all actives have a fitted effect of over 65% in size
#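 FEN1 at 10 nM preincubated with compounds 15 min at room temperature, then flap DNA substrate added at 50 nM final. Signal read at 0 and 15 min; concentration-response fitted with four-parameter Hill equation.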
# Pol eta inh-1 – qHTS for Inhibitors of Polymerase Eta | 1.2% of 390,000 active | Potency, µM (titrated, usually from 114 µM), without a hit: at the top dose activity change, negative = inhibition, hits mostly inhibitors | recombinant Pol eta, fluorescent DNA replication assay; further: on the % scale 0 is the no-effect control and ±100 the full control effect
#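 Pol eta at 10 nM preincubated with compounds 15 min at room temperature; reaction started with fluorescent substrate (50 nM final) and read kinetically at 0 and 10 min.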
# WRN helicase inh – qHTS for Inhibitors of WRN Helicase. Bifunctional 3'-5' exonuclease/ATP-dependent helicase WRN (Homo sapiens), Q14191. Potency, µM (highest dose often 114 µM), for the others: at the highest dose activity change, negative = inhibition, actives largely listed as inhibitors. WRN helicase unwinding, fluorescent forked duplex, kinetic. 0.46% of 360,000 active; further: on the % scale 0 is the no-effect control and ±100 the full control effect; nearly all actives have a fitted effect of over 55% in size
#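 Kinetic fluorescence helicase assay: unwinding of a quenched forked DNA duplex (100 nM final) with 2 mM ATP final raises red fluorescence (525/598 nm). Compounds sat 15 min at room temperature with 20 nM WRN beforehand.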
# Pol kappa inh-1 – qHTS for Inhibitors of Polymerase Kappa; DNA polymerase kappa (Homo sapiens), Q9UBT6; AID 588579, 2011; Potency, µM (series often up to 107 µM), for inactives: top-dose activity, negative = inhibition, actives largely listed as inhibitors; purified Pol kappa, fluorescent DNA synthesis assay, 10 min; 0.53% of 400,000 active; further: on the % scale 0 is the no-effect control and ±100 the full control effect
# Target sequence (Q9UBT6 whole entry, looked up): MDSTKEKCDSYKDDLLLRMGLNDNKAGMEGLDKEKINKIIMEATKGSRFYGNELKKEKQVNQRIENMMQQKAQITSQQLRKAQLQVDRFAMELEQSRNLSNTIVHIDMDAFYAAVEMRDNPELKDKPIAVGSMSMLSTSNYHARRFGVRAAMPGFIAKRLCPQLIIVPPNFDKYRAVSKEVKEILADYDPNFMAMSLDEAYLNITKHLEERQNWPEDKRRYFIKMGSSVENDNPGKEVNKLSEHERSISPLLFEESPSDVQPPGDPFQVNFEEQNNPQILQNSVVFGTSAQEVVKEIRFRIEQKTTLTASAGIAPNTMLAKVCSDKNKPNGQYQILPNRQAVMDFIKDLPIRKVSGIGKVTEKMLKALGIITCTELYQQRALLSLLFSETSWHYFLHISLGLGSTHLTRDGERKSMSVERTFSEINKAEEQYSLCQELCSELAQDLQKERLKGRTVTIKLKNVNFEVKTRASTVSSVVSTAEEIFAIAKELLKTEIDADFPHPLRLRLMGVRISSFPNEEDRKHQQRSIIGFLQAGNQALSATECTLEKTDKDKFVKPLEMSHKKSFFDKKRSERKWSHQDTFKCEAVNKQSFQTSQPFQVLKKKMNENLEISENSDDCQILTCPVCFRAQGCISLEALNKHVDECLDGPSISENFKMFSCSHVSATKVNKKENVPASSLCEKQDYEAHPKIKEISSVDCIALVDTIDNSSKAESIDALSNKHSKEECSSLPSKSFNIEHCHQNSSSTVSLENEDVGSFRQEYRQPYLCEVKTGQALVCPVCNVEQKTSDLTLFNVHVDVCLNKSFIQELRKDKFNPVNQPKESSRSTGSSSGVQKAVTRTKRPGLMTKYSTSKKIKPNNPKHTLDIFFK
#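 First, compounds were pin-transferred onto 10 nM Pol kappa. After 15 min at room temperature, substrate was added to 50 nM final. Fluorescence was then measured kinetically at 0 and 10 min.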
# POLB inh – qHTS Assay for Inhibitors of DNA Polymerase Beta. AID 485314, 2010. 1.3% of 340,000 active. Potency, µM (highest dose often 114 µM), for the others: at the top dose activity change, negative = inhibition, most hits filed as inhibitors. Pol beta primer extension/strand displacement, fluorescence kinetic; further: on the % scale 0 is the no-effect control and ±100 the full control effect
#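 Pol beta (10 nM) was preincubated with compound for 15 min at room temperature. The reaction was then started with 50 nM substrate and read immediately and after a further 10 min at room temperature.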
# PGK validate – qHTS for inhibitors of Phosphogylcerate Kinase: Hit Validation Screen. shares compounds with Pol kappa inh-1. TbPGK coupled GAPDH assay, Kinase-Glo luminescence. Potency, µM (series often up to 57.5 µM), without a hit: at the highest dose activity change, negative = inhibition, usual class: inhibitors. 79% of 500 active; further: on the % scale 0 is the no-effect control and ±100 the full control effect; nearly all actives have a fitted effect of over 65% in size
# POLI cherry-pick – qHTS for Inhibitors of Polymerase Iota: Confirmatory Assay for Cherry-picked Compounds; shares compounds with Pol kappa inh-1; Pol iota primer extension, TAMRA/BHQ fluorescence; Potency, µM, usual class: inhibitors; 77% of 1,500 active
# Pol kappa inh-2 – qHTS for Inhibitors of Polymerase Kappa: Confirmatory Assay for Cherry-picked Compounds; shares compounds with Pol eta inh-1; Potency, µM, most hits filed as inhibitors; purified Pol-kappa, fluorescent strand-displacement substrate; 76% of 920 active
# Pol eta inh-2 – qHTS for Inhibitors of Polymerase Eta: Confirmatory Assay for Cherry-picked Compounds | shares compounds with Pol eta inh-1 | Pol eta primer extension, TAMRA/BHQ fluorescence, 10 min | Potency, µM, most hits filed as inhibitors | 64% of 2,600 active | AID 720502, 2013
# FEN1 inh-2 – qHTS Assay for the Inhibitors of FEN1: Confirmatory Assay for Cherry-picked Compounds; shares compounds with FEN1 inh-1; FEN1 flap cleavage, TAMRA/BHQ2 fluorogenic DNA substrate; Potency, µM, hits mostly inhibitors; 79% of 880 active; further: nearly all actives have a fitted effect of over 60% in size
# Starred values were filed as active, the others as inactive; ? = inconclusive; nt = no result shown; [ ] = dose if it differs, or a comment. Shown are actives, neighbours in structure and some others; about 2.4% of the full set was active somewhere. The call rests on the fitted dose curve; in most records, active means well fitted curve in the direction sought with a large enough effect; inconclusive means small, poorly fitted or top-dose-only effect, or another doubt; inactive means no such curve, though single readings can be large; an effect the other way counts as inactive or inconclusive. Potency means the concentration at half of the fitted maximal effect.
SMILES,POLI inh,FEN1 inh-1,Pol eta inh-1,WRN helicase inh,Pol kappa inh-1,POLB inh,POLI cherry-pick,Pol eta inh-2,FEN1 inh-2,others
O=C(C[n+]1cccc2cccc(O)c21)c1ccc(Cl)cc1,43%,-4%,nt,nt,8%,nt,nt,nt,nt,
Cc1cccc(-c2nc(SCCCOc3ccc(Cl)c(C)c3)n3[nH]c(=O)cc3n2)c1,-10%,-1%,4%,nt,22%,11%,nt,nt,nt,
COCCN=c1scc(-c2ccco2)n1/N=C/c1ccc(O)c(O)c1O,2µM*,35µM*,4.5µM*,28µM*,0%,2.8µM*,11*,9.5*,?,
CC(C)N1CCc2c(sc(NC(=O)C3CC3)c2-c2nc3ccccc3s2)C1,nt,nt,nt,nt,nt,nt,42*,nt,15*,
Nc1cc(S(=O)(=O)O)cc([N+](=O)[O-])c1O,7.9µM*,?,4.5µM*,?,28µM*,-14%,8.4*,5.4*,?,PGK validate=2.9µM*
Cc1ccc(NC(=O)c2oc3ccccc3c2NC(=O)C23CC4CC(CC(C4)C2)C3)cc1,18%,6%,-23%,nt,-17%,-1%,nt,nt,nt,
O=C(N/N=C/c1cccnc1)c1cc(O)c(O)c(O)c1,?,4µM*,-18%,?,?,?,24*,nt,6*,
O=C(c1ccc([N+](=O)[O-])cc1)N1CCN(C(=O)c2ccco2)CC1,17%,0%,-10%,5%,-2%,-8%,nt,nt,nt,
COc1cc(O)c(C(C)=O)c(CC(=O)O)c1,13µM*,22µM*,3.2µM*,45µM*,13µM*,16µM*,17*,8.5*,60*,PGK validate=8.2µM*
COC(=O)c1ccc(NC(=O)c2ccc(NC(=O)c3ccco3)cc2)cc1,?,?,?,-14%,-10%,-1%,?,nt,?,
CC(C)(C)c1ccc(-c2nc(SCC(=O)Nc3ccc(Cl)cc3)[nH]c(=O)c2C#N)cc1,45µM*,20µM*,28µM*,nt,?,79µM*,?,?,nt,Pol kappa inh-2=?
Cc1ccccc1C1=C/C(=C(\SS/C(C(=O)c2ccc(OCC(=O)O)c(Cl)c2Cl)=C2\C=C(c3ccccc3C)SS2)C(=O)c2ccc(OCC(=O)O)c(Cl)c2Cl)SS1,?,56µM*,14µM*,22µM*,79µM*,nt,38*,24*,?,Pol kappa inh-2=17*
COc1ccc2nc(C)cc(N/N=C/c3cccc(OC)c3O)c2c1,?,14µM*,?,?,79µM*,?,30*,27*,9.5*,Pol kappa inh-2=?
CCOC(=O)C1=C(COC(=O)COc2ccccc2OCC)NC(=O)NC1C (stereo not drawn),3%,5%,-5%,-16%,2%,nt,nt,nt,nt,
O=C(COC(=O)c1ccc([N+](=O)[O-])o1)NC1CCS(=O)(=O)C1 (stereo not drawn),63µM*,?,45µM*,-19%[57.1 µM],-16%,0%,?,?,7.6*,
CCN(CC)c1nc(N)c2c(N)nc3c(c2c1C#N)CC(c1ccccc1)O3 (stereo not drawn),?,-24%,-13%,-12%,-4%,9%,nt,nt,nt,
CN(C)CCNC(=O)c1ccc(-n2c(-c3ccccc3)cc3c2CCCC3)cc1,-14%,-1%,-10%,nt,-11%,1%,nt,nt,nt,
O=C1c2ccccc2-c2onc3ccc(N4CCCC4)c1c23,35µM*,22µM*,?,22µM*,-21%,79µM*,60*,?,38*,Pol kappa inh-2=?
COc1ccc(C2=Nn3c(nnc3-c3ccccc3F)SC2)cc1OC1CCOC1 (stereo not drawn),-18%,-3%,-7%,nt,?,nt,nt,nt,nt,
Cc1ccc2nc3[nH]c(=O)[nH]c(=O)c3c(N)c2c1,19%,?,-28%,-6%,11%,nt,?,nt,60*,
COc1ccc(-n2c(=O)c3c(c4cc(OC)ccc4n3C)n(Cc3cc(C)ccc3C)c2=O)cc1,8%,18%,-8%,nt,-7%,-9%,nt,nt,nt,
CN(C)C(CNC(=O)c1cc(-c2ccco2)nc2ccccc12)c1ccccc1 (stereo not drawn),?,?,11µM*,?,25µM*,nt,34*,76*,?,
Cc1ccc(S(=O)(=O)N2CCN(S(=O)(=O)c3ccc4c(c3)OCCCO4)CC2)cc1,4%,-6%,nt,nt,-8%,nt,nt,nt,nt,
CN(C)CCCNc1c2ccccc2nc2ccccc12,8.9µM*,11µM*,22µM*,?,25µM*,2.2µM*,11*,nt,8.5*,Pol kappa inh-2=9.5*
NS(=O)(=O)c1ccc(-c2ccc(/C=C3\SC(=S)N(C4CCS(=O)(=O)C4)C3=O)o2)cc1 (stereo not drawn),4%,-20%,-5%,-9%,-7%,7%,nt,nt,nt,
COc1ccc(-c2cn3c(n2)sc2cc(C(=O)NCCCN4CCCCCC4)ccc23)cc1,17%,-4%,?,nt,-35%,0%,nt,nt,38*,Pol kappa inh-2=?
O=C(N/N=C/c1cc(Cl)c(O)c(Cl)c1)c1cc2c(ccc3ccccc32)o1,?,50µM*,22µM*,?,?,28µM*,?,43*,?,Pol kappa inh-2=75*
O=P(O)(O)C(O)(Cn1ccnc1)P(=O)(O)O,nt,nt,nt,nt,-12%[60.1 µM],nt,nt,nt,nt,
COc1ccc(-c2nn(C)c3sc(C(=O)NCCN(C)C)cc23)cc1OC,18µM*,18µM*,?,?,?,32µM*,?,nt,30*,
O=C(O)CCNc1ccc(NCCC(=O)O)c2c1C(=O)c1ccccc1C2=O,13µM*,18µM*,4.5µM*,?,22µM*,13µM*,19*,11*,38*,PGK validate=16µM*
